Assay results published in the supplement of paper PMC3334620.
The full ranking holds about 33,000 sequences; the median of “E-score (-0.5 to 0.5)” is about -0.035, and the highest 2% start at about 0.34. For the sample, the highest values were picked, then their nearest neighbours and some sequences at random.

Molecular target: T1, Mot3 (UniProt P54785)
T1 sequence: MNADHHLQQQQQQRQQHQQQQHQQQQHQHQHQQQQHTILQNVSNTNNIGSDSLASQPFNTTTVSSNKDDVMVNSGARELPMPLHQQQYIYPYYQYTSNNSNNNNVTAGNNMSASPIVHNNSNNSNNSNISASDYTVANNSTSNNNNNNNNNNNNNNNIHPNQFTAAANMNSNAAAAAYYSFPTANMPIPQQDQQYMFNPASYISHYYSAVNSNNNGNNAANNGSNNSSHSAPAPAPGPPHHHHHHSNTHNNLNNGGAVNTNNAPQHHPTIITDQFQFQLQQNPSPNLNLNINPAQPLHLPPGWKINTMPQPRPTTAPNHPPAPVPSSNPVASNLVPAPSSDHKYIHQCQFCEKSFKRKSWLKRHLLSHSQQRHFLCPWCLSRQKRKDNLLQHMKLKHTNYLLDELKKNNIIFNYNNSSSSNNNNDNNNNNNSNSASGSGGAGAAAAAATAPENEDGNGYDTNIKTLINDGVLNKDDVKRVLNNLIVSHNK
Assay: PBM E-score (8-mer binding enrichment) (E-score (-0.5 to 0.5)); higher = stronger / more preferred TF binding
Conditions: protein concentration: 200 nM; construct: GST-full length
Method: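 Universal 'all 10-mer' protein binding microarrays (Agilent AMADID 015681) probed with GST-tagged S. cerevisiae TFs (full-length or DBD) made by in vitro transcription/translation (PURExpress), about 100-200 nM. Bound TF was detected with fluorescent anti-GST. Each ungapped 8-mer (which stands for itself and its reverse complement) is scored by the PBM enrichment score (E-score), a modified Wilcoxon-Mann-Whitney statistic from -0.5 to +0.5, computed with the Universal PBM Analysis Suite. Scale: above 0.35 generally sequence-specific binding.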

Sequence	PBM E-score
ATAGGTAC	0.406
CAGGCAAC	0.489
ACCTGATA	0.203
GGACGCTA	-0.206
ATACCTCG	0.121
AAGGTAAT	0.34
AGGTACAC	0.366
CATTTACG	0.201
GCCCGGTA	-0.0651
GATGTAGA	0.195
GCTAAATA	0.0782
ATCGTGTC	0.247
ACGAAAGG	0.153
CAGTACTG	-0.132
GCGCCAGC	0.128
TCAACACA	0.353
CGAAGTAA	0.174
GACTTAGA	-0.164
CGTGCCCC	0.00946
GGGTAAGA	-0.146
AGGGTAAT	-0.0805
GAGGCAGC	-0.0844
CGCATGTA	0.356
CCGTGTGA	0.277
ATTAAGGC	0.378
ACCTTCCT	0.0149

Sequence	PBM E-score
AACAGAAG	0.0357
ATACATAA	0.308
GGTAAACA	0.323
TAACGCAA	0.2
AATCTATG	-0.00189
ACCGAATC	-0.00094
CAACACGG	0.302
CAGACCGG	-0.14
GAATACAC	0.363
GGGCATCA	-0.23
ATGTAAGC	0.267
TGGGTACA	0.0297
ATACCTGA	0.0776
CCATTACA	0.337
CAGGTAAC	0.39
CATGTTAC	0.332
GGAGGCCC	-0.266
CCCCGGGG	-0.37
AGTACCTC	-0.107
ACTTTCCT	0.383
AAACGTGT	0.344
ACAGGTGA	0.0111
GGACCGTA	-0.201
AGGGCACA	0.3
GTGTGCAA	0.128
CGGGGACC	-0.0971

Sequence	PBM E-score
AGCAGTAG	-0.226
CAACAGTG	-0.0633
TGACTAAA	0.0227
TCGACTAA	-0.0673
CATGTAGG	0.374
CTCAGGGC	-0.29
AGCGTGTG	0.147
GTTAGCCA	-0.136
TGCCTCCA	0.404
AATACACG	0.394
GAGGTACC	-0.0594
AACAACAC	0.349
AGCAGGAG	-0.0982
CGGCAACG	-0.0123
GCAGGAGC	0.0355
CGATTACG	0.123
GACGATCC	-0.0936
GTTTCATA	-0.0759
AGAGCCTA	0.177
ATAGGTGC	0.24
ACTGCGGC	-0.227
GACTGGTA	-0.00685
GGAGGAAC	0.272
TACACAAA	0.369
AGACAGAT	-0.0373
AGAAGGAC	-0.198

Sequence	PBM E-score
CATGTGTA	0.331
CATGCCTA	0.245
TCGCCCCA	-0.213
CTTCTCAC	-0.125
GCCATGGA	-0.144
GATGTTAA	0.268
CGGTCTAC	-0.0115
AGATTACT	0.101
ATCCGGTG	0.0537
CATTACAC	0.384
AGGAAATA	0.368
GACGGTTA	-0.0411
ATGTAAAG	0.411
CGAGGAAC	0.285
GGGGGCAC	-0.156
CTACCTTA	0.0561
ATTGCCAG	-0.156
ATTTACAA	0.363
TCCAGGCA	0.463
AAGGCACT	0.486
ATAGGCTA	0.0381
GAAAGGCA	0.469
AGCACGGA	0.102
TACACGGA	0.357
AGGCAATC	0.481
ATCCTAAA	-0.0533

Sequence	PBM E-score
CGAAGGTC	-0.313
ATTTCCTG	0.41
AACATGTC	0.296
CTACCTAC	0.188
ATCTTAGC	-0.0857
CCTAGGAA	0.018
TAAACCTA	-0.01
ATTTCCTC	-0.0476
GGCCGAGA	-0.209
AGCCTGTA	0.342
CGTTGGCA	0.00506
AGCACGTA	0.136
CTCAGGAA	0.335
GTAATTAC	0.378
CTCGAAAA	-0.084
ATTACATG	0.435
AAAGTGGG	-0.0287
AAAATACA	0.298
GTATTCCA	0.0481
ACAAGTGC	0.201
AAACGTGG	-0.0479
AGTGCCGG	0.0259
AAGACCGC	-0.139
CAGATCGA	-0.213
AGAGCTAT	0.00577
CCTGTGCG	0.185

Sequence	PBM E-score
ATGTTACC	0.237
CCCTTGCC	0.0298
ATCGTGTG	0.204
CGTGTACC	0.277
ATCTCTTG	-0.0945
AAGTGTAT	0.117
GCCTACAC	0.344
ATCAATGC	-0.189
AAGCACTG	-0.0039
ATGCAGGC	0.342
ATTACGTC	0.269
AGGAAAGG	0.371
GATTACAA	0.359
CAGCCGCG	-0.0863
CCTGTGAA	0.254
AGCTGAAC	-0.255
AACCATTA	0.117
TACGCGAA	0.221
ACTAGCAG	0.109
GGGCAATA	-0.132
ACGTGTCG	0.24
GGGTGTAA	0.223
CGCGTGGC	-0.155
TAATGTAA	0.354
CACGTGTA	0.383
AACACGGC	0.257

Sequence	PBM E-score
CAACATGG	0.337
GCGTGTTA	0.393
CAGAGAGC	-0.316
CCAGGCCA	-0.29
AAGGCGCA	0.336
CGGCCACA	-0.234
ATCTACAG	0.0501
AAAGGCAT	0.39
ACCGACCC	-0.256
ACCTGCGA	0.0659
GCCCAACA	0.146
ACCCTTTA	0.167
TCAAGTCA	0.0447
GGACAAAC	0.0402
GGTTCCAA	-0.208
TAGAGGCA	0.389
CACAGCTC	0.0935
AACATTTA	0.244
AGCGCTTG	-0.185
AGGGTCCA	-0.297
CATTACAG	0.287
